# Sfp PPTase inh: inhibitors of Bacillus subtilis Sfp phosphopantetheinyl transferase. Q9F4F7. Biochemical Sfp PPTase activity, qHTS. Potency, µM, actives largely listed as inhibitors. 310,000 tested, 3.5% active. AID 1490;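 also: the enzyme is Sfp with the accession as filed and its product quenches rhodamine fluorescence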
#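 Buffer: 50 mM Hepes-Na pH 7.6, 10 mM MgCl2, 0.01% Nonidet P-40, 0.01% BSA. Enzyme 15 nM, pre-exposed to compound 15 min; substrates then added and fluorescence change tracked over 30 min.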
# ALOX12 inh: ALOX12 (human) lipoxygenase inhibition; P18054; Potency, µM (highest dose often 108 µM), hits mostly inhibitors; purified 12hLO, xylenol orange hydroperoxide absorbance; 580,000 tested, 1.1% active
#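 Purified human 12hLO (150 nM final) in 25 mM Hepes, 0.01% Triton X-100, pH 7.0 was preincubated 15 min at room temperature with compound. Then 40 uM arachidonic acid was added, 30 min. Hydroperoxide was read by Fe-XO absorbance ratio 573/405 nm.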
# G9a inh: blocks human histone lysine methyltransferase G9a; Potency, µM (titrated, usually from 102 µM), actives largely listed as inhibitors; G9a H3K9 monomethylation, AlphaScreen, 2 h; Q96KQ7; 350,000 tested, 8.8% active; also: nearly all actives have a fitted effect of over 75% in size
#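 Signal arises when biotinylated H3K9 peptide, once monomethylated, bridges streptavidin donor and antibody-captured acceptor beads. Enzyme at 20 nM was preincubated 15 min with test compounds; peptide 500 nM and SAM 20 uM then reacted for 2 h.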
# BAZ2B inh: inhibitors of human BAZ2B bromodomain; Q9UIF8; AlphaScreen BAZ2B-H3K14Ac peptide displacement; Potency, µM (top dose mostly 114 µM), actives largely listed as inhibitors; 360,000 tested, 4.4% active; also: nearly all actives have a fitted effect of over 60% in size
# Target sequence (Q9UIF8 whole entry, looked up): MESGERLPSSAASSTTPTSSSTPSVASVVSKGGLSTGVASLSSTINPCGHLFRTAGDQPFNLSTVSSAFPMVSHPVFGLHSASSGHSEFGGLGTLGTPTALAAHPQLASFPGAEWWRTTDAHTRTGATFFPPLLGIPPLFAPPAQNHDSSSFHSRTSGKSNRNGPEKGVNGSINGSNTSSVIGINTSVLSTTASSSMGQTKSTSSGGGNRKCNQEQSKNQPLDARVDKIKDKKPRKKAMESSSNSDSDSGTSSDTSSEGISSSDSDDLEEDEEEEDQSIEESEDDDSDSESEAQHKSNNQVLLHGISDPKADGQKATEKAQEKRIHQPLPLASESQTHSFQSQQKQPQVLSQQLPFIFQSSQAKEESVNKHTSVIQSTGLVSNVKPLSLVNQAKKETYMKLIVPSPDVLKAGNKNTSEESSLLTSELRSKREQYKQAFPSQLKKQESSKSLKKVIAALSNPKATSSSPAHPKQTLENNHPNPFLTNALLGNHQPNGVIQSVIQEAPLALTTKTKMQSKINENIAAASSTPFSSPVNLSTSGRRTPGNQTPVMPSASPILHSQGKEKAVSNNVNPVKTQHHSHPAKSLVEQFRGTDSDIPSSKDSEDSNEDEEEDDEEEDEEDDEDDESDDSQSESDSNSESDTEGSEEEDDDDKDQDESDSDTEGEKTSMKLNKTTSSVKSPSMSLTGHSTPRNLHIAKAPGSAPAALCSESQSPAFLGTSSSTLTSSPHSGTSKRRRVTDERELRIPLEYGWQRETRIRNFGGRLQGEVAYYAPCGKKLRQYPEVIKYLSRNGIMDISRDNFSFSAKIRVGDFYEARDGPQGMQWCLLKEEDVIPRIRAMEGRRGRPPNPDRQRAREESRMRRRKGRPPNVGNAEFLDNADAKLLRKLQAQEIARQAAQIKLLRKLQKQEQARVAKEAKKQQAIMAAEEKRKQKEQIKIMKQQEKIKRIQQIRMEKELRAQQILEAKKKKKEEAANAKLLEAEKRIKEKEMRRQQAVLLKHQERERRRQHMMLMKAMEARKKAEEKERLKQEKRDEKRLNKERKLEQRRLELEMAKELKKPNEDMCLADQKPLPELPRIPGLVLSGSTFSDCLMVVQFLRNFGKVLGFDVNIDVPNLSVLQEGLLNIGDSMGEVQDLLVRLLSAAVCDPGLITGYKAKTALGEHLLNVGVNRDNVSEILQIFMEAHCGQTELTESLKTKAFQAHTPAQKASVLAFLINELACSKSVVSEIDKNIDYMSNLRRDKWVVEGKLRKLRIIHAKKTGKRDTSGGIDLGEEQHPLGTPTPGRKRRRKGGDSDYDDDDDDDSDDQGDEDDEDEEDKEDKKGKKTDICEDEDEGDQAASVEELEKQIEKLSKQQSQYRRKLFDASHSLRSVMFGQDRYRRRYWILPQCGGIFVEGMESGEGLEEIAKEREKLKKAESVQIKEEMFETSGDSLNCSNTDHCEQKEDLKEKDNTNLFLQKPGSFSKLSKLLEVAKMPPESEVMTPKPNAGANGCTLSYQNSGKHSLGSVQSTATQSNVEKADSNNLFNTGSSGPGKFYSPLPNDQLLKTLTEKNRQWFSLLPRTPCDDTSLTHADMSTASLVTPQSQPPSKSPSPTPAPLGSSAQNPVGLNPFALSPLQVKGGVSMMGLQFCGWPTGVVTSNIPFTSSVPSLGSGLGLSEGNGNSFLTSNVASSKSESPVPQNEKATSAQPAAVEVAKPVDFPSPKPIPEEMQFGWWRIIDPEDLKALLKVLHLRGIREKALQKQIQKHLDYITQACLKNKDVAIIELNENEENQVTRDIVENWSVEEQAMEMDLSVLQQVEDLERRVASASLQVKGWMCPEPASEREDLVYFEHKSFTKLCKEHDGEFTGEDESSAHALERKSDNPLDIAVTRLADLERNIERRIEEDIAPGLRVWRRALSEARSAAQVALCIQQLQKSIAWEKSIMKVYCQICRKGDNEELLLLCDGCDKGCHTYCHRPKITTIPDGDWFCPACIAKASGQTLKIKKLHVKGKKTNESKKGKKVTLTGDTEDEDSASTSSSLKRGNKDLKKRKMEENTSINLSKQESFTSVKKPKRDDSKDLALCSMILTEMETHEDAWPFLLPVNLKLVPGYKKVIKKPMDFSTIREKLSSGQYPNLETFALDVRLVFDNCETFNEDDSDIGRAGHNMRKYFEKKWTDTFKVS
#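 BAZ2B 50 nM plus b-H3(5-23)K14Ac 50 nM, PBS pH 7.4/0.01% Tween-20, 30 min RT; compound added (max 110 uM), 30 min RT; streptavidin donor/Ni-chelate acceptor beads 10 ug/mL final, 20 min dark; AlphaScreen read.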
# JMJD2A Tudor: inhibitors of human JMJD2A Tudor domain. O75164. AlphaScreen JMJD2A-Tudor / H3K4me3 peptide binding. Potency, µM (doses to about 114 µM), actives largely listed as inhibitors. 390,000 tested, 4.4% active. AID 504339; also: nearly all actives have a fitted effect of over 50% in size
# HP1b chromo inh: blocks HP1-beta chromodomain binding to methylated histone tails; 390,000 tested, 0.56% active; P83916; AlphaScreen HP1-beta / biotin-H3K9me3 peptide binding; Potency, µM (series often up to 114 µM), usual class: inhibitors; also: nearly all actives have a fitted effect of over 70% in size
#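 AlphaScreen: HP1-beta (50 nM) preformed 30 min with biotin-H3(1-18)K9me3 peptide (50 nM) in PBS pH 7.4, 0.01% Tween-20. Compound added for 30 min at RT, then streptavidin donor/nickel chelate acceptor beads (10 ug/mL) for 30 min.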
# A number is an active result; 0 = inactive; ? = inconclusive; - = no result shown; [ ] = another dose, or the depositor's remark. In the library only some 8.7% were active in any assay of this set; here they are far more common. Calls follow the shape of the dose curve; as a rule, active = well fitted curve in the direction sought with a large enough effect; inconclusive = small, poorly fitted or top-dose-only effect, or another doubt; inactive = no such curve, though single readings can be large; an effect the other way counts as inactive or inconclusive.
SMILES,Sfp PPTase inh,ALOX12 inh,G9a inh,BAZ2B inh,JMJD2A Tudor,HP1b chromo inh
Cc1c(-n2c(=S)[nH]c3ccccc3c2=O)c(=O)n(-c2ccccc2)n1C,0,0,?,0,20µM,0
O=C(CSc1ncc(-c2cccc(Br)c2)o1)NC1CCCCC1,-,0,-,-,-,-
Cc1ccc(OCC(=O)NCCN2CCOCC2)cc1C,0,0,-,0,0,0
Cn1c(=O)[nH]c(=O)c2c1nc(SCC(=O)c1ccccc1)n2CCCc1ccccc1,-,0,-,-,-,-
CN1CCCC1c1nc(C2CN(C(=O)CCCc3c[nH]c4ccccc34)C2)no1 (stereo unspecified),-,0,-,-,-,-
COc1cc(OC)c(NC(=O)c2ncoc2-c2ccc(OC)c(OC)c2)cc1Cl,-,0,-,-,-,-
O=c1[nH]c2ccc(-c3csc(Nc4ccc(Cl)cc4)n3)cc2o1,-,0,-,-,-,-
O=C(CN1CCN(c2nccs2)CC1)NCc1ccccc1F,-,0,-,-,-,-
CCn1c(C)[n+](CCCS(=O)(=O)[O-])c2cc(Cl)c(Cl)cc21,0,0,?,0,?,0
COC(=O)c1cc(C)sc1NC(=S)N1CCN(CCc2ccccc2)CC1,0,0,?,?,0,0
CCN(CC)C(=O)c1sc2nc(Cc3ccccc3)[nH]c(=O)c2c1C,0,0,?,0,?,0
CNC(=O)c1ccc(CN(C(=O)Cc2ccc(C)s2)C2CC2)cc1,-,0,-,-,-,-
C=CCN1C(=O)S/C(=C/c2cn(CC(=O)O)c3ccccc23)C1=O,-,32µM,-,-,-,-
CCOC(=O)CNC(=O)CSc1nc(-c2ccccc2)ns1,18µM,0,10µM,0,0,0
Cc1ccc(N=Cc2c(O)c3ccccc3oc2=O)cc1F,0,0,35µM,0,0,0
NC(=O)C1CCCN(Cc2ccc(Cl)cc2)C1 (stereo unspecified),0,?,3.5µM,79µM,3.2µM,0
COc1ccc(-c2nn(C)c(=O)c3ccccc23)cc1NC(=O)COc1cccc(C)c1,-,0,-,-,-,-
O=c1[nH]c(/C=C\c2ccc(O)c(O)c2)nc(O)c1[N+](=O)[O-],45µM,?,40µM,?,?,0
CCN1C(=O)COc2ccc(-c3nc(NC(=O)c4cccs4)sc3C)cc21,-,0,-,-,-,-
CN1Cc2ncnc(NCCc3ccc(F)cc3)c2CN(c2ccc(Cl)cc2)C1=O,-,71µM,-,-,-,-
O=C(O)CSc1cc(C(=O)c2ccccc2O)cn2c(=O)c3c(-c4ccccc4)csc3nc12,?,?,?,-,56µM,0
Cn1nc(C(F)(F)F)c(C#N)c1N1CCN(c2ccccn2)CC1,0,0,0,0,50.1µM,0
COc1ccc(OC)c2sc(NC(=O)C(C)C)nc12,0,0,0,0,0,0
CCN(CC)c1ccc(C(=C2C=CC(=[N+](CC)CC)C=C2)c2ccccc2)cc1,?,22.4µM,-,-,15.8µM,10µM
NC(=O)c1cc(Cl)ccc1OCC(=O)N1CCC1,-,0,-,-,-,-
SMILES,Sfp PPTase inh,ALOX12 inh,G9a inh,BAZ2B inh,JMJD2A Tudor,HP1b chromo inh
COC(=O)c1ccc(/C=N\N2CCN(c3ccccc3)CC2)cc1,0,0,0,0,0,0
CN(C)C(=O)CNS(=O)(=O)c1ccc(F)c(F)c1,-,0,-,-,-,-
COC(=O)[C@@H](N)CS,11µM,?,8.9µM,0,?,0
O=C(COc1ccc(OCc2ccccc2)cc1)OCC(=O)c1cc2ccccc2o1,-,0,-,-,-,-
Cc1nc(C23CC4CC(CC(C4)C2)C3)c(C)o1,-,0,-,-,-,-
C#CC(C)(CC)NC(=O)Cc1cccs1 (stereo unspecified),-,0,-,-,-,-
O=C(CN1CCCCCCC1)Nc1ccc(Cl)cc1Cl,0,?,0,-,0,0
CCCN(CC1CCOC1)C(=O)NCc1ccco1 (stereo unspecified),-,0,-,-,-,-
COc1ccc(N2CCN(C(CNS(=O)(=O)c3cc(F)ccc3F)c3cccnc3)CC2)cc1 (stereo unspecified),0,0,45µM,0,?,0
c1ccc2c(c1)OCC(CCNc1ncncn1)O2 (stereo unspecified),-,0,-,-,-,-
CC(C)CN(C(=O)/C=C/c1nc2ccccc2s1)C1CCS(=O)(=O)C1 (stereo unspecified),-,0,56.2µM,0,0,0
COc1ccc(S(=O)(=O)N2CCC(C(=O)NC3CC3)CC2)cc1Cl,0,0,0[12.7 µM],0,0,0
O=C(COc1ccccc1/C=C\c1nc(O)c([N+](=O)[O-])c(=O)[nH]1)Nc1ccccc1,0,0,50µM,?,0,0
CCOC(=O)/C(C#N)=C\c1cc(Cl)c(OC)c(OCC)c1,-,0,-,-,-,-
CCCN(C(=O)Cc1coc2cc(C)c(C)cc12)c1c(N)n(Cc2ccccc2)c(=O)[nH]c1=O,-,0,0,0,0,0
O=C(N/N=C/c1ccccn1)c1ccc(NC(=O)c2ccc(F)cc2)cc1,0,0,50.1µM,0,0,0
COc1ccc(C(=O)N2c3ccccc3C=CC2C#N)cc1 (stereo unspecified),0,0,0,0,0,0
CCCN1CCN(C(=S)Nc2sc(CC)cc2C(=O)OC)CC1,0,0,50µM,0,?,0
CCn1c(Nc2ccccc2Cl)nc2ccccc21,0,0,0,0,44.7µM,0
CCOc1ccc(CN(CCC#N)C(=S)NC(=O)c2ccccc2)cc1,0,0,1.41µM,0,0,0
O=C(CSc1nc2sc3c(c2c(=O)n1-c1ccccc1)CCCC3)N/N=C/c1ccccc1C(=O)O,0,-,79µM,?,?,0
O=C(O)c1cc([N+](=O)[O-])ccc1NCc1ccccn1,-,0,0[2.33 µM],79µM,79µM,0
Cn1cnc(S(=O)(=O)NC2CCc3nn(CC4CC4)c(=O)n3CC2)c1 (stereo unspecified),-,0,-,-,-,-
CCOc1ccccc1N(CC(=O)NC(C)CC)S(C)(=O)=O (stereo unspecified),-,0,-,-,-,-
O=C(NCc1ccc(F)cc1)C1(CCO)CC12CCOCC2 (stereo unspecified),-,0,-,-,-,-
SMILES,Sfp PPTase inh,ALOX12 inh,G9a inh,BAZ2B inh,JMJD2A Tudor,HP1b chromo inh
C=CCOn1c(=O)c(-c2ccc(OC)c(OC)c2)[n+]([O-])c2ccccc21,56.2µM,0,8.91µM,0,89.1µM,0
Cc1noc(C2CCCCCN2C(=O)c2ccnn2C)n1 (stereo unspecified),-,0,-,-,-,-
CCC(C)C(=O)Nc1nc2ccc(S(C)(=O)=O)cc2s1 (stereo unspecified),0,0,31.6µM,0,0[11.4 µM],0
COC(=O)c1cccc(CN2C(=O)SC(Nc3ccccc3)C2=O)c1 (stereo unspecified),0,0,79.4µM,0,0,0
CCCCCCC(=O)NNC(=O)NCCCC,-,0,-,-,-,-
CCOC(=O)C1CCCCN1Cc1cc(OC)ccc1OC (stereo unspecified),0,?,13µM,?,18µM,?
